# Screens: PubChem, National Center for Advancing Translational Sciences (NCATS)
# TSG101-PTAP inh = blocks PTAP/TSG101 interaction to inhibit HIV-1 budding. Fluorescence polarization, FITC-PTAP peptide / Tsg101 binding. Potency, µM (highest dose often 115 µM), for inactives: top-dose activity change, negative = inhibition, most hits filed as inhibitors. 340,000 tested, under 10 active. AID 493005; active = well fitted inhibition curve with a large enough effect in the main read-out, with a control signal flat, not every such curve was filed as active; inconclusive = small, poorly fitted or top-dose-only effect, or effect the other way, or a change in a side signal; inactive = no such curve, though single readings can be large or run the other way; note: potency is the fitted concentration of half-maximal effect; % of control where 0% means no effect
#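 Steps: Tsg101 binding domain dispensed (10 uM final), compounds pinned in DMSO, FITC-labeled PTAP-motif peptide added (50 nM final); after 20 min binding at room temperature, polarization measured.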
# TSHR antagonist = antagonists of human thyroid stimulating hormone receptor | P16473 | TSHR-expressing cells, TSH-stimulated cAMP HTRF, 2 h; hits give low values | activity change, negative = inhibition, % at 11.5 µM | actives 0.2% (n = 330,000) | AID 504810;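 active = activity change below a set negative limit, meaning inhibition stronger than a set level, cut at about -70% in these data; inconclusive = activity change between two set negative limits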; note: % is set by controls: 0 for no effect and ±100 for the full control effect
#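 TSHR-expressing cells were treated with compounds, then stimulated with TSH at EC80 (4nM final) for 2 hours at 37 deg C. Cellular cAMP was measured by HTRF competition between lysate cAMP and cAMP-d2 for a cryptate-labelled anti-cAMP antibody.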
# BRCA1 expr up = activators of BRCA1 expression; MCF7-BRCA1-FFLuc reporter, luminescence, 48 h; response scale: scaled: vehicle 0%, 10 µM genistein 100%; Potency, µM (doses to about 46.1 µM), for inactives: at the highest dose activation, actives largely listed as activators; actives 1.1% (n = 380,000); AID 624202; note: potency is the fitted concentration of half-maximal effect; nearly all actives have a fitted effect of over 80% in size
#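 Using MCF7 cells harboring a BRCA1 firefly luciferase reporter, plated 2 h before compound pinning, the screen measured luminescence after 48 h incubation. Responses were normalized to DMSO and 10 microM genistein, then fitted for concentration-effect.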
# S-ASM inh = inhibitors of human secretory acid sphingomyelinase | P17405 | placental ASM, HMU-PC fluorogenic substrate, 60 min | Potency, µM (doses to about 57.5 µM), for inactives: at the top dose activity change, negative = inhibition, actives largely listed as inhibitors | actives 0.006% (n = 340,000); note: potency is the fitted concentration of half-maximal effect
# Target sequence (P17405 47-631 limits assumed): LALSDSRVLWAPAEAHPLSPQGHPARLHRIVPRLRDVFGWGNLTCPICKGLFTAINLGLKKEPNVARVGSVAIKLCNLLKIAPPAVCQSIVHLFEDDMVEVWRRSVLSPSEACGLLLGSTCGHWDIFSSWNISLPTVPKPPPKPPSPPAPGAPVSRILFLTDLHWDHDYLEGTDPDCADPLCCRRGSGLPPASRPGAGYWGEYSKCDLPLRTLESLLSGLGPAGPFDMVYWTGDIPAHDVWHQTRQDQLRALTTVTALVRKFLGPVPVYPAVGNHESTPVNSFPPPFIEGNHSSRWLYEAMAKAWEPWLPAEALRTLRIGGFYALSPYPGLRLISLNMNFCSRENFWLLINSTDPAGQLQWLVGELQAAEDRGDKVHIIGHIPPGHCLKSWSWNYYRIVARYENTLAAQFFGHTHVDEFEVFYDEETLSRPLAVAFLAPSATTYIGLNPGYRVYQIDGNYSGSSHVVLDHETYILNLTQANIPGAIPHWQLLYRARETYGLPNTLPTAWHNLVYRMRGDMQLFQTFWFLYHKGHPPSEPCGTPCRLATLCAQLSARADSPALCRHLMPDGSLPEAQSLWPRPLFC
#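 qHTS format. ASM enzyme prepared from human placenta hydrolyses the fluorogenic substrate HMU-PC0 (9 uM final) over 60 min at 37 °C after a 10 min compound preincubation.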
# Anesthetic bind = binds horse apoferritin like a general anesthetic; P02791; apoferritin/1-aminoanthracene competitive binding, fluorescence; Potency, µM (top dose mostly 77.5 µM), without a hit: at the top dose activity change, negative = displacement, actives largely listed as inhibitors; actives 0.074% (n = 350,000); note: potency is the fitted concentration of half-maximal effect; % is set by controls: 0 for no effect and ±100 for the full control effect; nearly all actives have a fitted effect of over 20% in size
#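 Horse-spleen apoferritin (10 uM) in 50% saturated 1-aminoanthracene in PBS was incubated 10 min at room temperature with compound. Fluorescence (ex 380, em 535 nm) was normalized to free and bound 1-AMA, with concentration-response fitted by a four-parameter Hill equation.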
# Starred values were filed as active, the others as inactive; ? = inconclusive; . = no result given; ! = not active in a repeat. Only some compounds are listed: those with a hit (about 1.2% of all), similar ones and a draw of the others. Unless noted, calls come from the whole dose curve; as a rule, active = well fitted curve in the direction sought with a large enough effect; inconclusive = small, poorly fitted or top-dose-only effect, or another doubt; inactive = no such curve, though single readings can be large; an effect the other way counts as inactive or inconclusive.
SMILES,TSG101-PTAP inh,TSHR antagonist,BRCA1 expr up,S-ASM inh,Anesthetic bind
CC(=O)N(C)c1ccc(NC(=O)Nc2ccc(Cl)cc2)cc1,0%,.,11µM*,-1%,.
COc1cc(NC(=O)c2ccccc2Cl)ccc1NC(=O)c1cccs1,2%,-9,6.3µM*,-1%,-5%
C1=C(c2ccccc2)CCN(c2ncnc3nc[nH]c23)C1,0%,-20,0%,0%,8%
O=C(Nc1ccc(Oc2cccnc2)cc1)c1ccccc1F,-3%,13,4µM*,4%,?
Cc1ccc(OCC(=O)Nc2ccc(Cl)cc2)c([N+](=O)[O-])n1,-2%,14,11µM*,-3%,.
O=C(NCc1cccs1)c1cc(-c2ccccc2)on1,-3%,-4,5µM*,-1%,-3%
CN(C(=O)COc1ccccc1C(=O)Nc1ccccc1)c1ccccc1,.,.,0%,.,.
O=C(O)c1ccc2noc(-c3ccccc3)c2c1,-6%,-9,4µM*,6%,-13%
COc1ccc(OCc2nnc3n2N=C(c2ccc(Br)cc2)CS3)cc1,-2%,-16,-44%,-21%,14µM*
O=C(CN1C(=O)c2ccccc2S1(=O)=O)NCCSC1CCCCC1,1%,-6,-32%,-1%,-3%
CC(=O)c1ccc(OCc2cc(C(=O)N3CC[C@@H]4CCCC[C@H]4C3)no2)cc1,-4%,2,3.2µM*,-2%,?
CCOC(=O)c1ccc(S(=O)(=O)N2CCN(c3nc(-c4ccccc4)nc4ccccc34)CC2)cc1,.,.,-14%,.,.
CSc1ccc(-c2nnn(Cc3ccccn3)n2)cc1,-3%,-2,8.9µM*,3%,-13%
CN(CC(=O)N1CCCCCC1)S(=O)(=O)c1ccc(F)cc1,-3%,-12,10µM*,5%,-9%
O=C(CSc1nnc2ccccn12)N1CCc2ccccc21,-2%,0,2.8µM*,11%,-5%
CCC(c1nnnn1Cc1ccccc1)N(Cc1ccccc1)Cc1cc2cc(C)ccc2[nH]c1=O (stereo not given),.,.,-57%,.,.
Cc1ccc(C)c(OCc2cc(C(=O)N3CCOCC3)no2)c1,0%,-5,18µM*,-19%,-11%
COc1ccc(CNC(=S)N/N=C(/C)c2ccccc2)cc1,0%,-5,7.1µM*,-15%,-5%
CCc1ccc(CNC(=O)Cn2nc(-c3ccc(C)cc3)ccc2=O)cc1,.,-6,.,.,10µM*
CC(=O)N1N=C(c2ccc(C)cc2)CC1c1ccco1 (stereo not given),-5%,-1,13µM*,-2%,-9%
CC(C)c1cccc(NC(=O)COC(=O)c2ccccc2OCc2cccc(Br)c2)c1,.,.,7%,.,.
CC(C1CC2CCC1C2)N1CC(O)=C(c2nc3ccccc3[nH]2)C1=N (stereo not given),1%,-7,0%,-1%,-3%
CCN(CC)CC(=O)Nc1scc2c1c(=O)oc1ccccc12,-1%,-7,11µM*,-3%,3%
CSCC[C@H](NC(=O)[C@H](CC(C)C)NC(=O)[C@@H]1CCCN1C(=O)[C@H](Cc1ccccc1)NC(=O)[C@H](Cc1ccccc1)NC(=O)[C@@H]1CCC(=O)N1)C(N)=O,.,.,.,.,19%
Oc1ccc(/C=C/c2cnccn2)cc1,-15%,7,13µM*,9%,-14%
SMILES,TSG101-PTAP inh,TSHR antagonist,BRCA1 expr up,S-ASM inh,Anesthetic bind
COC(=O)c1ccn(Cc2ccccc2Cl)n1,-6%,0,13µM*,1%,-11%
C(=C\c1ccnc2ccccc12)/c1ccc(N(Cc2ccccc2)Cc2ccccc2)cc1,.,.,2%,.,.
O=[N+]([O-])c1cccc(-c2nnc(-c3ccc4c(c3)OCO4)o2)c1,1%,-10,2.5µM*,-4%,-9%
c1cncc(-c2noc(C34CC5CC(CC(C5)C3)C4)n2)c1,-9%,-2,13µM*,1%,?
Brc1ccc(-c2nnc(Cc3ccccc3)o2)cc1,1%,11,11µM*,-2%,-11%
COc1ccc(OC)c(/C=C/c2ccc3ccccc3[n+]2C)c1,.,.,-65%,.,.
COC(=O)c1ccc(NC(=S)Nc2ccccn2)cc1,-7%,-10,93%,2%,-2%
Cc1ccc(-c2cc(C(=O)NCc3ccco3)no2)cc1,13%,-12,4µM*,1%,0%
CCc1ccc(-c2cnc3ccccc3n2)cc1NC(=O)CNC(=O)c1ccccc1,1%,4,7.9µM*,2%,-6%
CC(C)Oc1cccc(C(=O)NC(=S)Nc2cccnc2)c1,-7%,-16,-6%,-2%,2%
CCn1c(=O)c([N+](=O)[O-])c(NCCN(C)C)c2ccccc21,-2%,-3,0%,0%,-15%
COc1ccccc1-c1nn2c(=O)cc(C)nc2s1,-6%,-6,10µM*,-1%,-3%
O=S(=O)(c1cc(Br)c(Cl)s1)N1CCCC1,-3%,-78*,-10%,5%,3%
CC(O)(c1ccc(Cl)cc1)c1ccc(Cl)cc1,.,.,.,.,-15%
O=C(CCS(=O)(=O)c1ccc(F)cc1)Nc1nc(-c2ccccn2)cs1,6%,-110*,-75%,8%,7%
Cc1ccc(NC(=O)COC(=O)CSC(=S)N2CCOCC2)cc1C,-1%,1,-11%,-3%,5.6µM*
O=C(Nc1ccon1)c1cc2c(s1)CCCC2,-3%,-1,?,0%,-11%
CC(=O)OCOC(=O)CNc1ccccc1OCCOc1ccccc1NCC(=O)OCOC(C)=O,.,.,.,.,41%
O=C(CNC1=NCCS1)c1c[nH]c2ccccc12,.,.,-24%,.,.
OC[C@@H]1O[C@@H](Oc2ccc(O)cc2)[C@H](O)[C@@H](O)[C@@H]1O,.,.,.,.,-1%
CC1CCN(C(=O)CCc2nnc(-c3ccccc3)o2)CC1,6%,6,13µM*,5%,-8%
Cc1ccc(NC2=CC(=O)c3sc(C)nc3C2=O)cc1,.,.,.,.,-12%
CC(=O)c1ccc(OCc2cc(C(=O)N(C)CCOc3ccc(C)cc3)no2)cc1,-3%,8,4µM*,-16%,?
C=CCOc1ccc2oc(=O)cc(C)c2c1,1%,2,27%,6%,-10%
CCc1ccc(NC(=O)COC(=O)c2ccccc2OCC(=O)N(C)C)cc1,.,.,4%,.,.
O=[N+]([O-])c1ccc2c(c1)/C(=C/c1ccc(C=S)cc1)C=C2,.,.,0%,.,.
CC(C)[C@H](NC(=O)CNC(=O)OC(C)(C)C)C(=O)N[C@H](C=O)C(C)C,.,.,.,.,-2%
COc1ccc(CC(=O)N/N=C/C=C/c2ccc3c(c2)OCO3)cc1OC,1%,3,-16%,-2%,-16%
COC(=O)c1ccc(/C=N/NC(=O)c2cccc(F)c2)cc1,2%,10,10µM*,-4%,-12%
